Data from the supplement of paper PMC10849652.
Of roughly 7,900 targets only a part is listed; those with a hit were picked by preference. About 0.6% of all pairs of compound and target were hits. Values without a mark were called inactive.

Tests used:
Test in all cases: log2 fold change, soluble protein after heating vs DMSO (PISA); higher = thermal stabilisation; K562 cells, 10 uM, 30 min; active = over 0.2 and 3.5 SD of the protein, either way, in both replicates (recomputed)
[1] = compound: CC1=C(C=C(C=C1)NC(=O)C2=CC(=CC=C2)C(C)(C)C#N)NC3=CC4=C(C=C3)N=CN(C4=O)C
How it was run: (§1)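 Values are thermal stability changes relative to control samples and are taken from duplicates. They are stated as log2 fold changes. Before quantification by TMTpro 16plex LC-MS/MS with equalised channel sums, K562 cells at 2×10^6 cells/mL were treated with 10 μM compound for 30 min, heated in aliquots for 3 min across 48°C-58°C, pooled, extracted in PBS with 0.5% NP-40 at 4°C, and centrifuged at 21,000xg for 90 min to give the soluble supernatant.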

[2] = compound: CC1=C(C=C(C=C1)NC(=O)C2=CC(=CC=C2)N(C)C)NC(=O)C3=CC=C(C=C3)O
How it was run: as §1

[3] = compound: CC1=CC=C(C=C1)SC2=C3C=C(SC3=CN=C2)C(=O)N
How it was run: as §1

[4] = compound: CC1=NC(=CC=C1)C2=C(N=C(N2)C(C)(C)C)C3=CC4=NC=CN=C4C=C3
How it was run: as §1

[5] = compound: CCCCN(Cc1ccc(C(=O)NO)cc1)C(=O)Nc1ccccc1 [Nexturastat A]
How it was run: as §1

[6] = compound: CCCS(=O)(=O)Nc1ccc(F)c(C(=O)c2c[nH]c3ncc(-c4ccc(Cl)cc4)cc23)c1F [vemurafenib]
How it was run: as §1

[7] = compound: CCCS(=O)(=O)Nc1ccc(F)c(C(=O)c2c[nH]c3ncc(Cl)cc23)c1F
How it was run: as §1

[8] = compound: CCCc1cc(C)[nH]c(=O)c1CNC(=O)c1cc(-c2ccnc(N3CCN(C)CC3)c2)cc2c1cnn2C(C)C
How it was run: as §1

[9] = compound: CCN(CC)Cc1ccc2cc(COC(=O)Nc3ccc(C(=O)NO)cc3)ccc2c1 [givinostat]
How it was run: as §1

[10] = compound: CCN(CCCOc1ccc2c(Nc3cc(CC(=O)Nc4cccc(F)c4)[nH]n3)ncnc2c1)CCOP(=O)(O)O [barasertib]
How it was run: as §1

[11] = compound: CC[C@@H]1C(=O)N(C)c2cnc(Nc3ccc(C(=O)NC4CCN(C)CC4)cc3OC)nc2N1C1CCCC1
How it was run: as §1

[12] = compound: CC[C@@H]1C(=O)N(C)c2cnc(Nc3ccc(C(=O)N[C@H]4CC[C@H](N5CCN(CC6CC6)CC5)CC4)cc3OC)nc2N1C(C)C [volasertib]
How it was run: as §1

[13] = compound: CC[C@H](C)N1C=C(C2=C(C=C(C=C21)C3=CN=C(C=C3)N4CCNCC4)C(=O)NCC5=C(C=C(NC5=O)C)C)C
How it was run: as §1

[14] = compound: CC[C@H](C)[C@@H](C(=O)N[C@@H]([C@@H](C)O)C(=O)N[C@@H](CC(C)C)C(=O)[C@]1(CO1)C)NC(=O)[C@H]([C@@H](C)CC)N(C)C(=O)C [epoxomicin]
How it was run: as §1

[15] = compound: CCn1c(C(=O)N(C2CC2)C2CC2)cc2c3c(ncn3C)c(Nc3cc(C)n(C)n3)nc21
How it was run: as §1

[16] = compound: CCn1cc(-c2ccnc3[nH]c(-c4cccc(CN(C)C)c4)cc23)c(-c2ccc(NC(=O)N(C)C)cc2)n1
How it was run: as §1

[17] = compound: CN(C)CC(=O)Nc1ccc2[nH]c(=O)c3ccccc3c2c1
How it was run: as §1

[18] = compound: CN(CCOC1=CC=C(C=C1)C[C@H]2C(=O)NC(=O)S2)C3=CC=CC=N3 (racemic) [rosiglitazone]
How it was run: as §1

[19] = compound: CN1C2=C(C3=C1C(=O)N(N=C3)CC4=CC(=CC=C4)N)SC(=C2)S(=O)C
How it was run: as §1

[20] = compound: CN1CCC(CNc2ccc3ncc(-c4cccc(OC(F)(F)F)c4)n3n2)CC1
How it was run: as §1

UniProt Q8NEM2, sequence (Q8NEM2 whole entry, looked up): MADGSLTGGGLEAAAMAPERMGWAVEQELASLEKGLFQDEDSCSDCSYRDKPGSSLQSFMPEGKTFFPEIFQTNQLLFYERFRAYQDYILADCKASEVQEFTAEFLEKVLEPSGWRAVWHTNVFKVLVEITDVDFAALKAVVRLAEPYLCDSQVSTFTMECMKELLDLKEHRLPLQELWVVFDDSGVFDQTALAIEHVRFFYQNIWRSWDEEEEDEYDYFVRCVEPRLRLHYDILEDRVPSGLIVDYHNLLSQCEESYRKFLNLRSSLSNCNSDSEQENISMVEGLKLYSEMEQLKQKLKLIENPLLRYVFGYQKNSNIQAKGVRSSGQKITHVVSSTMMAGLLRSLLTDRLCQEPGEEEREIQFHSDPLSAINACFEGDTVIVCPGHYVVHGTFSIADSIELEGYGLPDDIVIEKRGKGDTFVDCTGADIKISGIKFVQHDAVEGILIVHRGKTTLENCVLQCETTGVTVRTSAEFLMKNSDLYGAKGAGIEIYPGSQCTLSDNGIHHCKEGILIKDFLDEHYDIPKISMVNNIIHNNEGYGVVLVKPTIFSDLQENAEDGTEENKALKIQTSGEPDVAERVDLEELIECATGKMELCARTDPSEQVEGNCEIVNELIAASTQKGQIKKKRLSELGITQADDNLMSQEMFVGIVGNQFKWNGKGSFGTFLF
UniProt P58004, sequence (P58004 whole entry, looked up): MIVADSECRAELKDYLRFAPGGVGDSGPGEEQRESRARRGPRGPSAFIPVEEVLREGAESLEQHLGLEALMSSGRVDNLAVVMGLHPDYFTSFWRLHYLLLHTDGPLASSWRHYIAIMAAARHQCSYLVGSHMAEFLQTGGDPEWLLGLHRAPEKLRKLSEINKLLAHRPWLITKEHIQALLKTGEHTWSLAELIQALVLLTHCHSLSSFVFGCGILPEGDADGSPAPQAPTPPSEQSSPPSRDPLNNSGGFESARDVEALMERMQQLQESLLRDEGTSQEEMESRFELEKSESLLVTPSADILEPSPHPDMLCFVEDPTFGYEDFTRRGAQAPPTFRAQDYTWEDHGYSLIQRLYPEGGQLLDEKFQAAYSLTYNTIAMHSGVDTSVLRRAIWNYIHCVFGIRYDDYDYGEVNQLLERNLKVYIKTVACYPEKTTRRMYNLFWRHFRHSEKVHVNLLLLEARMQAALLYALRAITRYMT
UniProt Q9BXP2, sequence (Q9BXP2 whole entry, looked up): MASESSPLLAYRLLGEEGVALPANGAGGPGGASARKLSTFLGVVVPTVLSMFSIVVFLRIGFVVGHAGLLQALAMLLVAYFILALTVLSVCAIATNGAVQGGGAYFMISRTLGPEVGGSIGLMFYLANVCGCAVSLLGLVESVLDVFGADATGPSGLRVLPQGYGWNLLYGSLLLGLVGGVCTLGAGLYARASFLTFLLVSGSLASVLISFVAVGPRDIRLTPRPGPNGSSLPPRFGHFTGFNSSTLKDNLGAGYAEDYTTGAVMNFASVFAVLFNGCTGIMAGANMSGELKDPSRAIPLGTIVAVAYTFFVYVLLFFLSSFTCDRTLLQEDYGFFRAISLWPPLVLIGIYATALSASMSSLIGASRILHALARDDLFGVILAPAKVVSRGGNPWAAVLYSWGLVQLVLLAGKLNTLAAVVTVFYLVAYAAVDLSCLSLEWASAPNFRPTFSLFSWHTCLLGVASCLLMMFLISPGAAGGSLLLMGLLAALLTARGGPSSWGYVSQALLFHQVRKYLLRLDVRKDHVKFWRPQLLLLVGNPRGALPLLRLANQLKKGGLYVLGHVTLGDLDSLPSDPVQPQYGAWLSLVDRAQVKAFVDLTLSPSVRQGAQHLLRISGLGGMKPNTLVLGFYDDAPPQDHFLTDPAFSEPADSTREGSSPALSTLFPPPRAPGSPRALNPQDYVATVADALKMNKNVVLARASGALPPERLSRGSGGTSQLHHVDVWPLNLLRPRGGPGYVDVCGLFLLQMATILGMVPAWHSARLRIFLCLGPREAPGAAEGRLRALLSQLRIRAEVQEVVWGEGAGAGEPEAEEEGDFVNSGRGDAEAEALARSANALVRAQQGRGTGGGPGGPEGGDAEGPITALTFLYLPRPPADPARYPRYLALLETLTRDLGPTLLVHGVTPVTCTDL
UniProt P52306, sequence (P52306 whole entry, looked up): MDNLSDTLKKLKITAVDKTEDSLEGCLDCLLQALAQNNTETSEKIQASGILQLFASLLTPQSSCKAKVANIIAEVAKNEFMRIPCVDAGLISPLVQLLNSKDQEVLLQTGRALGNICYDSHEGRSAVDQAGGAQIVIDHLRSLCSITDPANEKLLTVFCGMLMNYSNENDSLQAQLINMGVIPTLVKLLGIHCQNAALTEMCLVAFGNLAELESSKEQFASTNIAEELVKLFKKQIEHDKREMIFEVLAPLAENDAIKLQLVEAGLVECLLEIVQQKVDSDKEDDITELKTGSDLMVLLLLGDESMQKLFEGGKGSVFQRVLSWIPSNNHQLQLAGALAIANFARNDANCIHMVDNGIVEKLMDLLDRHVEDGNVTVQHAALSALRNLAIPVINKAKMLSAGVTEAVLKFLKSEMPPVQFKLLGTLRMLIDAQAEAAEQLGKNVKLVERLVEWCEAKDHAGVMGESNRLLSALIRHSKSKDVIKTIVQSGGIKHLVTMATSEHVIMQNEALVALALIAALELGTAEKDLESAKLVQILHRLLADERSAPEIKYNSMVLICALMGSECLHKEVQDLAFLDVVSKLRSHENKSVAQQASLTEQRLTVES
UniProt Q92930, sequence (Q92930 whole entry, looked up): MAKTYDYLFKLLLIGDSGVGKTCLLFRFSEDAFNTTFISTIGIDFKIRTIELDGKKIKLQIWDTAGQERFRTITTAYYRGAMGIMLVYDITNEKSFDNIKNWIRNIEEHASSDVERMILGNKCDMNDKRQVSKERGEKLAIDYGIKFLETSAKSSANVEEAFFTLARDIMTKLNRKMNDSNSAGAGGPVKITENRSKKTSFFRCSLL
UniProt Q9UKM9, sequence (Q9UKM9 whole entry, looked up): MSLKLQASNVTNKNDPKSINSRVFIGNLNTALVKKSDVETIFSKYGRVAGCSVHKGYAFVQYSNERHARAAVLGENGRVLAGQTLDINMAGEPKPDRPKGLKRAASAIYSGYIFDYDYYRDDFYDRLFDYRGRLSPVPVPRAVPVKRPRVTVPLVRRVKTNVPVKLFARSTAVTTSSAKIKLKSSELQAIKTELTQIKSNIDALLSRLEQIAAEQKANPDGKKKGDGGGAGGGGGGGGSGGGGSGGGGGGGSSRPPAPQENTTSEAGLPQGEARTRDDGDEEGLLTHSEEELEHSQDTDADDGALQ
UniProt O00584, sequence (O00584 whole entry, looked up): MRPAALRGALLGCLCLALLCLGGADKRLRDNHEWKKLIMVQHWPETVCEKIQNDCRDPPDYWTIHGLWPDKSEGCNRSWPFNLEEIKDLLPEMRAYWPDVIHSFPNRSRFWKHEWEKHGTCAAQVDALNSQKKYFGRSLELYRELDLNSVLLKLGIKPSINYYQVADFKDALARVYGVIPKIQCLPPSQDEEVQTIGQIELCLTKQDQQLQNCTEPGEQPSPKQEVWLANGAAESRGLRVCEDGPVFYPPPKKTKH

Row | Target | log2 fold change [1] | log2 fold change [2] | log2 fold change [3] | log2 fold change [4] | log2 fold change [5] | log2 fold change [6] | log2 fold change [7] | log2 fold change [8] | log2 fold change [9] | log2 fold change [10] | log2 fold change [11] | log2 fold change [12] | log2 fold change [13] | log2 fold change [14] | log2 fold change [15] | log2 fold change [16] | log2 fold change [17] | log2 fold change [18] | log2 fold change [19] | log2 fold change [20]
1 | RAP1GDS1 isoform 5 (UniProt P52306) | -0.04 | -0.035 | 0.073 | 0.042 | -0.023 | -0.014 | 0.174 | 0.016 | 0.047 | 0.019 | -0.018 | -0.27 | 0.077 | 0 | 0.01 | -0.008 | -0.017 | 0.072 | -0.012 | -0.002
2 | RNASET2 (UniProt O00584) | 0.007 | 0.026 | 0.033 | 0.027 | -0.079 | -0.019 | 0.004 | 0.001 | -0.006 | -0.013 | -0.275 (active) | -0.196 | 0.023 | -0.027 | 0.039 | 0.045 | 0.036 | -0.006 | -0.036 | -0.413 (active)
3 | SESN2 (UniProt P58004) | 0.166 | -0.069 | -0.017 | -0.031 | 0.094 | 0.194 | 0.186 | 0.19 | 0.046 | 0.119 | -0.244 | -0.522 (active) | 0.165 | 0.083 | 0.061 | -0.292 | 0.115 | -0.081 | 0.015 | -0.247
4 | SHCBP1 (UniProt Q8NEM2) | 0 | -0.032 | 0 | 0.07 | 0.047 | 0.102 | 0.027 | -0.014 | 0.018 | 0.117 | -0.013 | -0.052 | 0.102 | -0.008 | -0.084 | 0.117 | 0.111 | -0.028 | 0.056 | -0.139
5 | RALY (UniProt Q9UKM9) | 0.091 | -0.021 | -0.05 | 0.105 | 0.358 | -0.056 | 0.187 | 0.005 | 0.209 | -0.138 | 0.113 | -0.05 | 0.136 | -0.277 | 0.012 | 0.173 | 0.001 | -0.134 | 0.358 | 0.092
6 | SLC12A9 (UniProt Q9BXP2) | -0.007 | 0.056 | -0.04 | 0.005 | -0.008 | 0.017 | -0.012 | -0.059 | -0.014 | 0.083 | 0.014 | -0.034 | -0.016 | 0.059 | 0.037 | -0.016 | -0.02 | 0.034 | -0.075 | -0.136
7 | RAB8B (UniProt Q92930) | 0.055 | 0.013 | 0.073 | 0.081 | -0.082 | 0.192 | 0.018 | 0.109 | -0.014 | -0.016 | 0.036 | 0.033 | -0.039 | 0.229 | -0.011 | 0.003 | 0.013 | 0.085 | -0.05 | 0.227
